Compound activity deposited in PubChem BioAssay by several laboratories.
MBD2 DNA inh: inhibitors of human MBD2 binding to methylated oligonucleotide | Q9UBB5 | TR-FRET | inhibition, % at 4.4 µM | 0.31% of 370,000 active; in the data active = inhibition above about 13%
Target sequence (Q9UBB5 whole entry, looked up): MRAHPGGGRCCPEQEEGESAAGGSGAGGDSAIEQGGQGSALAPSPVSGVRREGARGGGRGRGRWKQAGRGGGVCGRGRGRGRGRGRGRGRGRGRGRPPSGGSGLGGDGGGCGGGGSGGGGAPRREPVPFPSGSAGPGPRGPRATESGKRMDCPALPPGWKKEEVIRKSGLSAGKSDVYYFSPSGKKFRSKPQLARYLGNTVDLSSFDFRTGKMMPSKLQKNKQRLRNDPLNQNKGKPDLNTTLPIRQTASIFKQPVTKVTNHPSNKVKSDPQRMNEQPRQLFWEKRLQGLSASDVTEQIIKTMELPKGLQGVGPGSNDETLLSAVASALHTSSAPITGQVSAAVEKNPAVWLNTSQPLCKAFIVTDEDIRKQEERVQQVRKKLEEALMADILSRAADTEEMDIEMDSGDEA
Rin1 Abl inh: human Rin1-Abl interaction inhibition; AID 588664; inhibition, % at 7.35 µM; P00519+Q13671; TR-FRET Rin1/Abl binding, biochemical; 0.4% of 360,000 active; in the data active = inhibition above about 5%, passing the limit was not always enough
LEDGF integ inh: blocks HIV-1 LEDGF/p75-dependent DNA integration; TR-FRET IN-LEDGF/p75 DNA integration, Eu/Cy5; inhibition, % at 3.7 µM; 0.64% of 370,000 active; AID 743269;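 active = inhibition above the screen-wide mean plus 3 SD, cut at about 13% in these data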;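 note: signal is the Cy5 over europium emission ratio at 671 and 618 nm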
Neddyl block: inhibitors of human cullin neddylation | P61081+Q13564 | TR-FRET cullin neddylation, biochemical | calls only at 25 µM | 0.58% of 360,000 active | AID 651699; in the data active = inhibition above about 36%
UHRF1 MBD2 ctr: blocks human UHRF1 binding to methylated DNA. Q96T88. UHRF1 binding to methylated oligo, TR-FRET. inhibition, % at 4.4 µM. 0.75% of 370,000 active. AID 687016; in the data active = inhibition above about 21%;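 note: UHRF1 SRA domain binding a hemimethylated CpG hairpin DNA probe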
KLK7 zymogen act: activators of human kallikrein-7 zymogen | P49862 | purified proKLK7, EDANS-DABCYL substrate fluorescence; 100% is mature enzyme control, 0% vehicle | activation, % at 7 µM | 0.9% of 370,000 active;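 active = activation above the mean of all tested compounds plus 3 SD, computed per campaign excluding outliers beyond control limits, cut at about 13% in these data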
Target sequence (P49862 whole entry, looked up): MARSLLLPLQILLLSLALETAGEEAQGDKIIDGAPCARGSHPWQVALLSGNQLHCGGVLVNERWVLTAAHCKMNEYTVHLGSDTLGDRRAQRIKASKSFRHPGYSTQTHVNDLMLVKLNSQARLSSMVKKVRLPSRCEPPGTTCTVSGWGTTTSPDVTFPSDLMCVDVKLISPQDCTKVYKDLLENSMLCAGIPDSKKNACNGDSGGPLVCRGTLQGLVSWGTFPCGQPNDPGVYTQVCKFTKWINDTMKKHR
Rin1-Abl confirm: Rin1-Abl interaction inhibition confirmation. TR-FRET Rin1-Abl binding, purified proteins. 49% of 1,300 active. shares compounds with Rin1 Abl inh. inhibition, % at 7.35 µM. AID 602124
GFP quench: counter-screen for Rin1-Abl inhibitors: GFP fluorescence quenchers | shares compounds with Rin1 Abl inh | inhibitors/quenchers counterscreen | inhibition, % at 6.75 µM | 8.5% of 1,300 active;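 note: ABL1-eGFP fusion protein alone without its partner RIN1-SBP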
GFP quench DR: GFP fluorescence interference dose response; GFP fluorescence interference/quenching counterscreen; AID 602182; shares compounds with Rin1 Abl inh; IC50, µM; 230 tested, under 10 active; call rule not given here;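 note: ABL1-eGFP fusion protein alone without its RIN1 binding partner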
Each line names hits and unclear results; the compound was inactive in the other large screens (follow-up assays come after a bar, where shown). Compounds with a hit are over-represented: about 3.1% of the library has one in this group of screens. Cut-off read from the data, not from the text of the source, unless noted: active = inhibition above about 6.5%; inactive = the rest.

O=C(C[C@@H]1C[C@@H]2c3cc(NC(=O)c4ccc5c(c4)OCO5)ccc3O[C@@H]2[C@@H](CO)O1)NCc1cccnc1	none (no result: Rin1 Abl inh, Neddyl block)
Cc1ccc(NC(=O)CN2C(=O)N/C(=C/c3cccn3-c3ccc(C(=O)O)cc3)C2=O)cc1	MBD2 DNA inh 72, Rin1 Abl inh 9.7, LEDGF integ inh 57, UHRF1 MBD2 ctr 102 | Rin1-Abl confirm 9.0 | GFP quench 9.9
COC(=O)C1=C(C)N(Cc2ccccc2C(F)(F)F)C(=NCc2ccccc2)NC1c1cccc(C(F)(F)F)c1 (stereo not drawn)	none (no result: Rin1 Abl inh, Neddyl block)
CCN(CC)CCNc1ncnc2c1sc1nc(N3CCCC3)c3c(c12)CC(C)(C)OC3	Rin1 Abl inh 10, UHRF1 MBD2 ctr 23 | Rin1-Abl confirm 13 | GFP quench inactive
O=C(Nc1cccnc1)c1ccc(CSc2ccc(Cl)cc2)o1	none (no result: Rin1 Abl inh, Neddyl block)
COc1ccc(C(=O)Nc2ccc(O)cc2C(=O)O)cc1	Rin1 Abl inh 11 | Rin1-Abl confirm 9.8 | GFP quench inactive
CCOc1ccc(-n2cc(C(=O)N3CCCCCC3)c3cc(OC)c(OC)cc3c2=O)cc1	none
COc1ccc(C(CNC(=O)CCC(=O)c2ccc(C)s2)N2CCOCC2)cc1 (stereo not drawn)	none
CCCCCN(C(=O)CCC(=O)OCC(=O)N1C(C)CCCC1C)c1c(N)n(CCCC)c(=O)[nH]c1=O (stereo not drawn)	none
OC1CCCN(Cc2nc(Cc3ccccc3Cl)no2)C1 (stereo not drawn)	Rin1 Abl inh 8.8 | Rin1-Abl confirm inactive | GFP quench inactive
O=C(CN1CCN(S(=O)(=O)c2ccccc2)CC1)N1CCc2ccccc21	none
CCOC(=O)c1oc2cccc(O)c2c1C	none (not shown: Neddyl block)
COc1ccc(C(NC(C)=O)c2cc(Cl)c3cccnc3c2O)cc1 (stereo not drawn)	Rin1 Abl inh 8.2 | Rin1-Abl confirm 7.0 | GFP quench inactive
Cn1cc([N+](=O)[O-])c(C(=O)N2CCN(Cc3ccc4c(c3)OCO4)CC2)n1	none
CCN(CC)c1ccc(C=NN2CCCCCC2)cc1	Rin1 Abl inh 33 | Rin1-Abl confirm inactive | GFP quench inactive
COc1cc(/C=C2/C(=O)N(c3ccc(C(=O)O)cc3)N=C2C)cc(OC)c1O	none
CC(=O)NC(c1ccc(N(C)C)cc1)c1cc(Cl)c2cccnc2c1O (stereo not drawn)	Rin1 Abl inh 6.6 | Rin1-Abl confirm 6.9 | GFP quench inactive
CN(C)c1ccc(NC(=O)CSc2nnc(-c3ccco3)c(-c3ccco3)n2)cc1	none
COc1cc2c(C(=O)NCc3ccc(C)o3)cn(CC(C)C)c(=O)c2cc1OC	Rin1 Abl inh 6.9 | Rin1-Abl confirm inactive | GFP quench inactive
O=S(=O)(Cc1ccccc1)N1CCN(c2ncccn2)CC1	Rin1 Abl inh 7.2 | Rin1-Abl confirm inactive | GFP quench inactive
Cc1cc(Br)cc(Br)c1OCC(=O)NNC(=O)Nc1ccccc1	none
COc1ccc([C@@H]2C[C@H]3[C@@H](CN2S(=O)(=O)c2ccccc2)C(=O)C[C@@H](c2ccc(OC)cc2)N3S(=O)(=O)c2ccccc2)cc1	none
Cc1ccc(C2N(c3ccc(Cl)cc3)C(=O)N3CCCN23)cc1 (stereo not drawn)	Rin1 Abl inh 12 | Rin1-Abl confirm 13 | GFP quench inactive
CCOC(=O)[C@@]12CN(C(=O)OC(C)(C)C)CC=C1N(Cc1ccc(OC)cc1)C(=O)[C@H]2CC(=O)N1CCC(c2ccccc2)CC1	none (no result: Rin1 Abl inh, Neddyl block)
COc1ccc(-n2ncc3c(N4CCCCC4)ncnc32)cc1	Rin1 Abl inh 6.1, Neddyl block active (no result: MBD2 DNA inh, LEDGF integ inh, UHRF1 MBD2 ctr, KLK7 zymogen act) | Rin1-Abl confirm inactive | GFP quench inactive
COC(=O)c1ccc(CSc2nnc(CNC(=O)c3ccccc3F)o2)o1	Rin1 Abl inh 8.5 | Rin1-Abl confirm 11 | GFP quench inactive
COCCn1c(SCC(=O)NCCCN2CCCC2=O)nc2sc3c(c2c1=O)CCCC3	none
Cc1cc(NC(=O)NC(=O)c2ccccc2NC(=O)C(C)N)ccc1Oc1ncc(Br)cn1 (stereo not drawn)	none
Cc1ccc(S(=O)(=O)N(C)C)cc1NC(=O)CCCNC(=O)c1ccc(Cl)cc1	none
Cc1cccc(-n2c(N)c(-c3nc4ccccc4n3C)c3nc4ccccc4nc32)c1	Rin1 Abl inh 12 (not shown: Neddyl block) | Rin1-Abl confirm inactive | GFP quench inactive
COc1cc(C2C=C(Nc3ccccc3)C(=O)N2c2ccccc2)ccc1O (stereo not drawn)	Rin1 Abl inh 7.1 | Rin1-Abl confirm inactive | GFP quench inactive
O=C1CCC([N+](=O)[O-])C(c2ccc(Br)cc2)N1 (stereo not drawn)	Rin1 Abl inh 11 | Rin1-Abl confirm 8.1 | GFP quench inactive
Nc1ccn([C@@H]2O[C@H](C(=O)N3CCSC3)[C@@H](O)[C@H]2O)c(=O)n1	none
COc1cc(OC)c(OC)cc1CNC(=O)c1ccc(COc2ccccc2)cc1	none
CN(C)c1ccc(CNC(=O)C2(C)Cc3c(-c4cccc(C(N)=O)c4)ccnc3O2)cc1 (stereo not drawn)	Rin1 Abl inh 16 | Rin1-Abl confirm 8.3 | GFP quench inactive
Cc1ccc(S(=O)(=O)N2CCN(C(=O)CSc3ccccn3)CC2)c(C)c1	Rin1 Abl inh 8.2 | Rin1-Abl confirm inactive | GFP quench inactive
O=C(Nc1cccc2nsnc12)C1CC(=O)N(c2ccccc2)C1 (stereo not drawn)	Rin1 Abl inh 10 | Rin1-Abl confirm inactive | GFP quench inactive
Cc1ccc(-n2c(=O)c3sccc3n(CC(=O)N3CCCC3)c2=O)cc1	Rin1 Abl inh 5.8 | Rin1-Abl confirm inactive | GFP quench inactive
Cc1ccc(-n2c(SCC(=O)NCc3ccco3)nnc2-c2cccnc2)cc1	Rin1 Abl inh 7.4 | Rin1-Abl confirm 8.4 | GFP quench inactive
OCc1cn(-c2ccccc2)nc1-c1ccc2c(c1)OCCO2	none
COc1cccc(NC(=O)n2ccc3ccc(-c4ccc5ccn(C(=O)Nc6cccc(OC)c6)c5c4)cc32)c1	none (no result: Rin1 Abl inh, Neddyl block)
Cc1ccc(C(=O)NCCc2nnc3ccc(SCC(=O)N4CCCC4)nn23)cc1	Rin1 Abl inh 15 | Rin1-Abl confirm 11 | GFP quench inactive
O=C1C2CCCCN2C(=O)N1CCCCN1CCN(c2cccc(Cl)c2)CC1 (stereo not drawn)	none
S=c1[nH]nc(-c2cc(-c3ccccc3)n[nH]2)n1/N=C/c1ccc(Cl)cc1	none
Cc1ccc(NC(=O)CSc2nnc(-c3cccnc3)n2-c2ccc(C)cc2)cc1	Rin1 Abl inh 11 | Rin1-Abl confirm 11 | GFP quench inactive
CCOc1ccc(-c2c(C(=O)N/N=C/c3cccs3)nnn2-c2nonc2N)cc1	none
